Compound activity as filed in PubChem BioAssay.
Sampled rows, rich in hits. Any-hit rate of the full collection: about 27%.
sEH inh = soluble epoxide hydrolase (human) inhibition | P34913 | recombinant human sEH enzymatic activity assay | inhibition, % at 2 µM | 91,000 tested, 0.34% active | AID 707; in the data active = inhibition above about 80%
sEH activator = soluble epoxide hydrolase (human) activation; P34913; purified human sEH enzymatic activity, activator screen; activation, % at 2 µM; 91,000 tested, 0.04% active; AID 717; in the data active = activation above about 37%
CYP2C19 act = increases human CYP2C19 enzyme activity. recombinant CYP2C19, luciferin-H EGE luminescence; stronger effect = higher value; 0 = fully inhibited enzyme, 1 = untreated enzyme. activation factor at 5 µM. 96,000 tested, under 10 active;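 active = activation factor of at least 2 at 5 µM in the primary screen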;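 also: 0 = wells with 2.5 mM tranylcypromine and 1 = vehicle-only wells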
Target sequence (P33261 whole entry, looked up): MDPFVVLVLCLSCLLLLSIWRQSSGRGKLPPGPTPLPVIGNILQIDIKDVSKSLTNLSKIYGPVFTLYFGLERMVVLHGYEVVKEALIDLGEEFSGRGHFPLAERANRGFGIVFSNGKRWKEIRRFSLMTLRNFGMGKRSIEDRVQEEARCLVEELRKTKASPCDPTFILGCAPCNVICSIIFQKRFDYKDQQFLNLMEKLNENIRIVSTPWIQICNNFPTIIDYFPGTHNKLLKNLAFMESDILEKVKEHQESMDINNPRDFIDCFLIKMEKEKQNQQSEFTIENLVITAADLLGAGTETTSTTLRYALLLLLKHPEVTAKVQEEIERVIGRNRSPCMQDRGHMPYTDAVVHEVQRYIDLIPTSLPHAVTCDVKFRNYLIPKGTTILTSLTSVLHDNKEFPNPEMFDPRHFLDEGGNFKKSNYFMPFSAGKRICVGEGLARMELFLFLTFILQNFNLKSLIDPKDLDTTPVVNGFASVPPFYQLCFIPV
CYP2C19 inhib = blocks human cytochrome P450 2C19; P33261; CYP2C19 Supersomes, luciferin-H EGE luminescence, 30 min; inhibition, % at 5 µM; 96,000 tested, 21% active; AID 778;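 active = CYP2C19 inhibition above a set limit at 5 µM in the primary screen, cut at about 50% in these data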;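 also: plate controls were negative control wells for no effect and 2.5 mM tranylcypromine positive control for full effect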
CYP2C9 activ = increases human cytochrome P450 2C9 activity; recombinant CYP2C9, luciferin-H conversion, luminescence; stronger effect = higher value; factor 1 = untreated enzyme, 0 = blocked; activation factor at 5 µM; 96,000 tested, 1.4% active; P11712;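 active = activation factor of 2 or more for CYP2C9 at a 5 µM dose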;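 also: 0 = sulfaphenazole-blocked wells and 1 = vehicle-only wells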
CYP2C9 inh = blocks human cytochrome P450 2C9; P11712; CYP2C9 Supersomes, luciferin-H conversion, luminescence; inhibition, % at 5 µM; 96,000 tested, 20% active; AID 777;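 active = blocking of liver enzyme CYP2C9 beyond about 50% at 5 µM, limit read from the data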
* marks the source's active call; other numbers are inactive results; · = no result shown.

SMILES	sEH inh	sEH activator	CYP2C19 act	CYP2C19 inhib	CYP2C9 activ	CYP2C9 inh
Cc1ccc(S(=O)(=O)NC2CCC(C(=O)O)CC2)cc1 (centres undefined)	-5	3	0.7	33	0.8	18
CCOC(=O)Cn1c(=O)oc2cc(S(=O)(=O)Nc3cc(Cl)ccc3OC)ccc21	14	-14	0.6	36	0.4	61*
COc1ccccc1N1CCN(C(=O)c2ccoc2C)CC1	-10	13	0.3	74*	0.8	16
COc1ccc2[nH]c(C)c(CCN3C(=O)C4CC=CCC4C3=O)c2c1 (centres undefined)	6	-6	0	97*	0.4	58*
CCc1ccc2c(c1)/C(=C/C(=O)c1cccs1)C(=O)N2	-4	4	0.9	8	0.8	20
CCCNC(=O)COc1ccc(S(=O)(=O)Nc2ccc(C)cc2)cc1	3	-4	0.3	69*	0.5	52*
COc1cccc(C2NC(=O)NC(C)=C2C(=O)Nc2cccc(C)c2C)c1 (centres undefined)	-8	5	0.9	12	1	2
CCn1c2ccccc2c2cc(NC(=O)C(C)Oc3ccccc3)ccc21 (centres undefined)	-10	8	0.4	61*	0.6	39
COc1ccccc1/C=C/C(=O)c1c2c(c(C)[nH]c1=O)CCCC2	-3	4	0.8	23	2.3*	-128
COC(=O)c1ccccc1NC(=O)Cn1nnc(-c2ccc(OC)cc2)n1	-24	24	·	·	·	·
Cc1ccc(N(CC(=O)NC2CCCC2)C(=O)CCCC(=O)Nc2ccccn2)cc1C	·	·	0.4	56*	0.4	56*
Cc1noc(C)c1C(=O)OCC(=O)Nc1ccccc1Oc1ccccc1	10	-10	0.7	35	0.5	50
CCCCCCOc1cccc(N)c1	-12	11	0.4	64*	0.6	35
CCCOC(=O)c1ccc(NC(=O)Oc2ccccc2)cc1	-5	5	1	5	1	2
COc1ccc(-c2cc(O)cc(O)c2)cc1	-4	8	0.4	59*	0.4	60*
COc1ccc(C(C(=O)Nc2ccc(F)cc2)N(C(=O)Cn2nnc3ccccc32)C2CC2)cc1 (centres undefined)	14	-12	0.8	23	0.7	29
CN(C(=O)COc1ccccc1)c1nnc(-c2cccnc2)s1	-3	2	0.7	34	0.8	23
O=C(Cc1ccc(-n2c(=S)[nH]c3ccccc3c2=O)cc1)N1CCN(c2ccccc2)CC1	5	-2	0.4	55*	1	4
C=CCc1ccccc1OCC(O)CN1CCN(c2ccccc2F)CC1 (centres undefined)	-6	6	0.3	66*	0.5	55*
COC(=O)c1sc(N)c(C(=O)OC)c1CSc1nc2sc3c(c2c(=O)n1C)CCC3	-21	20	·	·	·	·
COc1ccc(CCNC(=O)c2nnn(-c3cc(C)cc(C)c3)c2N)cc1OC	10	-8	0.8	16	1.8	-79
CS(=O)(=O)Nc1ccccc1C(=O)Nc1cccc(Cl)c1	6	-5	0.5	48	0.3	68*
COc1cc(C(=O)NCCC(=O)NCCCN2CCCCC2)cc(OC)c1OC	·	·	1.1	-5	1	-2
Cn1nc(CC(=O)Nc2cccc3ncccc23)c2ccccc2c1=O	1	0	1.1	-12	1.1	-7
COc1ccc(C(c2nnnn2Cc2ccccc2)N2CCN(c3ccccc3)CC2)cc1 (centres undefined)	·	·	0.1	91*	0.1	86*
SMILES	sEH inh	sEH activator	CYP2C19 act	CYP2C19 inhib	CYP2C9 activ	CYP2C9 inh
CCN(CC)CCCN(C(=O)c1cccs1)c1nc(-c2ccc(OC)cc2)cs1	0	1	0.6	37	0.8	24
COc1ccc2[nH]c3nc(SCC(=O)Nc4ccc5c(c4)OCO5)nnc3c2c1	-1	2	0.8	23	0.3	70*
O=C(/C=C\Nc1ccccn1)c1ccc(Cl)cc1	-2	4	0.8	24	1.2	-24
CC(C)OCCCNC(=O)CCN1C(=O)COc2ccccc21	·	·	1	3	1.1	-9
CCc1nnc(NC(=O)CSc2nnc(-c3ccoc3C)n2-c2cccc(C)c2)s1	-6	7	0.6	37	0.5	54*
O=C(Cn1ncc2c1-c1ccccc1OC2)Nc1nc2ccccc2s1	7	-5	0.5	46	0.4	55*
Cc1ccc(CN2CCN(C(=O)C3CCC3)CC2)cc1	-6	6	·	·	·	·
COC(=O)C1CCN(C(=O)c2c(-c3ccccc3Cl)noc2C)CC1	-1	-1	0.5	54*	0.9	15
Cc1ccc(S(=O)(=O)n2nc(OC(=O)c3cccs3)cc2N)cc1	-6	6	0.9	6	0.9	10
COc1ccc(-c2cc(C3CCN(c4cc(Cl)nc(N)n4)CC3)[nH]n2)cc1	-11	18	0.4	59*	0.8	24
c1ccc(CSc2nnc(-c3cccs3)o2)cc1	-9	10	0.6	39	0.7	28
COc1cc(-c2nnc(SCC(=O)c3cc(C)n(CC4CCCO4)c3C)o2)cc(OC)c1OC (centres undefined)	-3	3	0.9	14	0.8	20
CCOc1c2ccc(C(=O)NCc3ccc(OC(F)(F)F)cc3)cc2nn1CC	9	-8	0.9	8	0.9	6
Cc1ccc(C(=O)N/C(=C\c2cccs2)C(=O)NCCc2c[nH]c3ccccc23)cc1C	-2	1	0.8	21	0.7	35
O=C(NCc1ccco1)c1cc(-c2ccccc2)on1	2	1	0.9	8	2.1*	-108
COc1ccc(Cc2nc(C(=O)Nc3ccc(Cl)cc3)cs2)cc1	20	-20	0.2	83*	0.1	90*
CC(C)CC(c1nnnn1Cc1ccco1)N1CCN(C2CCCC2)CC1 (centres undefined)	-3	5	1	4	1	-3
C=CCC(Nc1ccccc1)C12C=CC(O1)C(C(=O)OC)=C2C(=O)OC (centres undefined)	9	-6	·	·	·	·
CC(C)(C)OC(=O)N1CCC(c2c(C(=O)O)cnn2-c2ccccc2)CC1	·	·	1.2	-16	1.1	-7
COc1ccc(NC(=O)c2ccc(-n3nc(C)c[n+]3[O-])cc2)cc1	·	·	0.9	7	0.7	29
O=C(Nc1cccc(-c2cn3ccccc3n2)c1)c1cccc(Cl)c1	16	-17	0.7	29	0.2	84*
N#Cc1nc(-c2ccco2)oc1NCCc1ccccc1	6	-7	0	96*	0.2	75*
COc1cc(C(=O)Nc2ccccc2N2CCN(S(C)(=O)=O)CC2)cc(OC)c1OC	-13	12	0.9	14	0.2	79*
CCc1cccc(C)c1NC(=O)CN1C(=O)c2ccccc2S1(=O)=O	·	·	0.2	77*	0.6	37
CONC(=O)C1CCN(C(=O)OCc2ccccc2)CC1	27	-26	0.8	22	1.3	-27
COC(=O)c1cc(-c2c(C)oc3cc(OC(C)C)ccc3c2=O)c(C)o1	·	·	0.4	60*	0.3	67*
